The nature of test [1]: compound effects on differentiated 3T3-L1 adipocyte viability – cell-based, 3T3-L1 adipocytes, calcein-AM fluorescence, 48 h, basal, profiling panel (AID 1163). The settings on record: 3T3-L1 adipocytes viability, higher = more signal.
Test [2] is described as follows: compound effects on hepatocellular carcinoma cell viability – HepG2, calcein-AM fluorescence, 48 h, basal, profiling panel (AID 1164). The settings on record: higher = more signal.
A short description of test [3]: compound effects on multiple myeloma cell viability – MM1S, calcein-AM fluorescence, 48 h, basal, profiling panel (AID 1165).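 Further: viability of MM1S multiple myeloma cells under basal unstimulated conditions.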 To be noted: higher = more signal.
Test [4] is described as follows: calcein-AM signal in unstimulated myeloma cells – cell-based, calcein-AM fluorescence, 48 h, PK04 Diversity Set, profiling panel (AID 1166).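 Further: cells grown under basal conditions without added stimulus.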 To be noted: RPMI8226 myeloma viability, higher = more signal.
A short description of test [5]: JC-1 mitochondrial signal, unstimulated HepG2 cells – cell-based, JC-1 fluorescence, 24 h, 100 nL compound, profiling panel (AID 1167). The settings on record: HepG2 mitochondrial potential, higher = more signal.
The nature of test [6]: JC-1 mitochondrial signal, unstimulated adipocytes – cell-based, JC-1 fluorescence, 3T3-L1 adipocytes, 24 h, 100 nL compound, profiling panel (AID 1168). The settings on record: JC-1 mitochondrial fluorescence, higher = more signal, called active from +8 up or from −8 down.
The nature of test [7]: JC-1 mitochondrial signal, unstimulated myeloma cells – cell-based, JC-1 fluorescence, RPMI8226, 24 h, 100 nL compound, profiling panel (AID 1169). To be noted: JC-1 mitochondrial potential fluorescence, higher = more signal.
Test [8] can be described thus: JC-1 mitochondrial signal, unstimulated MM1S myeloma – cell-based, JC-1 fluorescence, 24 h, 100 nL compound, profiling panel (AID 1170). The settings on record: MM1S mitochondrial potential, higher = more signal.
Test [9] is described as follows: resazurin metabolic signal in A549 cells – cell-based, resazurin fluorescence, 24 h, PK04 Diversity Set, profiling panel (AID 1171). The settings on record: A549 viability, higher = more signal, called active from +8 up or from −8 down.
A short description of test [10]: resazurin metabolic signal in HepG2 cells – cell-based, resazurin fluorescence, 24 h, PK04 Diversity Set, profiling panel (AID 1172). The settings on record: HepG2 viability, higher = more signal. Background: The colour change of resazurin is a common sign of viable cells or microbes.
Test [11] can be described thus: budding yeast growth changes without added modifier – OD600, strain BY4716, 24 h, basal condition, primary screen (AID 1173). The settings on record: S. cerevisiae BY4716 growth, OD600, 24 h; higher = more signal, called active from +8 up or from −8 down.
The nature of test [12]: viability profiling in MM1S myeloma cells – cell-based, resazurin fluorescence, basal, 24 h, PK04 Diversity Set, profiling panel (AID 1174). The settings on record: higher = more signal, called active from +8 up or from −8 down.
The target of test [13] is Dihydroorotate dehydrogenase (quinone), mitochondrial (Plasmodium falciparum (isolate 3D7)) (UniProt Q08210). Put plainly: inhibition of P. falciparum DHODH – biochemical, C-terminal His tag, absorbance 600 nm, primary screen (AID 1175).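 Further: recombinant parasite enzyme with a five histidine tag at its C terminus.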 The settings on record: PfDHODH enzyme, DCIP absorbance 600 nm; higher = more signal, called active from +8 up or from −8 down.
The nature of test [14]: growth modulation of vineyard yeast isolate – strain RM11-1a, OD600, basal, 24 h, primary screen (AID 1177).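 Further: cultures grown under basal conditions with no added stressor.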 The settings on record: S. cerevisiae RM11-1a growth, OD600, 24 h; higher = more signal, called active from +8 up or from −8 down.
Test [15] is described as follows: growth of efflux-deficient E. coli DRC39 – strain DRC39, OD650, 24 h, E. coli filamentation inducers, primary screen (AID 1178).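 Further: growth measured as culture turbidity by optical density at 650 nm.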 To be noted: E. coli DRC39 acrAB, higher = more signal, called active from +8 up or from −8 down.
Test [16] can be described thus: growth of efflux-deficient E. coli DRC39 – strain DRC39, OD650, 48 h, E. coli filamentation inducers, primary screen (AID 1179).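 Further: screen aims at cell division blockers that make cells filament.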 The settings on record: E. coli DRC39 delta-acrAB growth, higher = more signal, called active from +8 up or from −8 down.
Test [17] in a line: viability profiling in RPMI8226 myeloma cells – cell-based, resazurin fluorescence, basal, 24 h, PK04 Diversity Set, profiling panel (AID 1180).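 Further: RPMI8826 multiple myeloma cell line at 5000 cells per well.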 The settings on record: higher = more signal.
In test [18] the target is E3 ubiquitin-protein ligase XIAP (Homo sapiens) (UniProt P98170). Put plainly: small molecules binding XIAP protein – biophysical, small-molecule microarray, fluorescence 635 nm, primary screen (AID 1181).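 Further: score merges 667 nm emission and signal to noise over triplicate slides.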 To be noted: higher = more signal.
Test [19] has as its system XIP peptide (Xip251-270) binding. Put plainly: XIP fragment 251-270 binding compounds – biochemical, small-molecule microarray, fluorescence 635/667 nm, 0.1 µg/mL protein, primary screen (AID 1182). The settings on record: fluorescent protein binding, 635 nm, higher = more signal, called active from +8 up or from −8 down.
In another test the test system is XIP peptide (Xip251-270). Put plainly: compounds binding XIP fragment 251-270 – biochemical, small-molecule microarray, fluorescence 635/667 nm, 0.5 µg/mL protein, primary screen (AID 1183). The settings on record: fluorescence 635 nm, higher = more signal.

The structures appear in SMILES notation. The source made the active and inactive calls.

Chain of E3 ubiquitin-protein ligase XIAP (Homo sapiens) (P98170 whole entry, looked up, the tested form may be a part): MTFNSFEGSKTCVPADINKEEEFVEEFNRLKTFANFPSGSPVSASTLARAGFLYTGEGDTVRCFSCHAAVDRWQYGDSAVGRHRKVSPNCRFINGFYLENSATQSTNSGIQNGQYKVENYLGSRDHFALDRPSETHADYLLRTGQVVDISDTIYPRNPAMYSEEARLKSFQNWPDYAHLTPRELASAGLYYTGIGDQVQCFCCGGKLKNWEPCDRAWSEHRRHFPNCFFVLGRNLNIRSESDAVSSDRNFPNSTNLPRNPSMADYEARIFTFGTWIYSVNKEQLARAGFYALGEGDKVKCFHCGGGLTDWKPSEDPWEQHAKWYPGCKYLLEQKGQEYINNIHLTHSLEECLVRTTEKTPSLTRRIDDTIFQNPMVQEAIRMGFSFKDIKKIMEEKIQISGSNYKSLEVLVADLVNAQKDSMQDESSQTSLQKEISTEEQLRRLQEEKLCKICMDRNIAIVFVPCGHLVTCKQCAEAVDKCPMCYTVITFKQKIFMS
Chain of Dihydroorotate dehydrogenase (quinone), mitochondrial (Plasmodium falciparum (isolate 3D7)) (Q08210 whole entry, looked up): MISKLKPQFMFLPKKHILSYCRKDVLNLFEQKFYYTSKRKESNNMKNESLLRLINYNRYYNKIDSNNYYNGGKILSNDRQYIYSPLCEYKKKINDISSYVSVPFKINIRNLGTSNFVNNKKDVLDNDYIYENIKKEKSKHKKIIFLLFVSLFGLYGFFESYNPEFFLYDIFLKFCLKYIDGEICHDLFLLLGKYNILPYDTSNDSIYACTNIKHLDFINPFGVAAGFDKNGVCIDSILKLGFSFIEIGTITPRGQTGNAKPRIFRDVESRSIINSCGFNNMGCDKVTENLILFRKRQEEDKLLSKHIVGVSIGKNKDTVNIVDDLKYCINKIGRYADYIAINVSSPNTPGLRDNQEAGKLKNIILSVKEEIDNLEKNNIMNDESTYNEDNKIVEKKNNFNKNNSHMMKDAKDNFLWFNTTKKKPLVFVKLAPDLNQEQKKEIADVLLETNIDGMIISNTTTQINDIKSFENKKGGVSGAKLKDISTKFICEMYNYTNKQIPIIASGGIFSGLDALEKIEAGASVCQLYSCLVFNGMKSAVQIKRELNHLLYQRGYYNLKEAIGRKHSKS

Consider `C=CCNC(=O)[C@@H]1[C@H]2C(=O)O[C@H](c3ccccc3)[C@H](c3ccccc3)N2[C@H](c2ccc(O)cc2)[C@@]12C(=O)Nc1ccccc12`, for which the z-score in test [1] is 2.33; in test [2], 0.869; in test [3], 0.306; in test [4], -2.6; in test [5], -0.581; in test [6] it was 0.889 (inactive). The z-score in test [7] is -0.824; in [8] it was 1.31; in test [9], 0.679 (inactive); in test [10], -0.696; in [11], -0.146 (inactive); in test [12], 0.634 (inactive). Further, the z-score is 0.87 (inactive) in test [14], 0.874 (inactive) in test [15], 0.634 (inactive) in test [16] and 0.812 in test [17]. Also, the composite z-score in test [13] was -0.132 (inactive); in test [18], 0.276; in test [19] it was 0.768 (inactive); in the test with XIP peptide (Xip251-270) it was 0.888.

Take `C=C[C@H](OC)[C@@H](OC(=O)Nc1ccc(OC)cc1)c1ccc(OC)c(O)c1`: the z-score is 0.922 in test [1]; -0.737 in [2]; 0.478 in test [3]; 0.294 in test [4]; -0.638 in test [5]; 1.02 (inactive) in test [6]. In addition, the z-score in test [7] is 0.756; in [8] it was 0.206; in test [9] it was 0.304 (inactive); in [10], 0.895; in [11], -1.01 (inactive); in test [12] it was 1.12 (inactive). The z-score is 0.0923 (inactive) in test [14], 1.89 (inactive) in test [15], 1.29 (inactive) in test [16] and 1.15 in test [17]. Further, the composite z-score was 0.465 (inactive) in test [13], 0.0073 in test [18], 1.11 (inactive) in test [19] and -1.18 with XIP peptide (Xip251-270).

For the compound `C=CCNC(=O)[C@@H]1[C@H]2C(=O)O[C@H](c3ccccc3)[C@H](c3ccccc3)N2[C@H](c2ccc(O)cc2)[C@@]12C(=O)Nc1ccc(C#Cc3ccc(OC)cc3)cc12`, the z-score in test [1] is 1.12; in [2] it was -2.27; in test [3], -2.63; in [4] it was -4.22; in test [5], -2.39; in [6], 2.94 (inactive). Further, the z-score was -1.16 in test [7]; -0.975 in test [8]; -1.58 (inactive) in [9]; -0.322 in [10]; -0.267 (inactive) in [11]; -1.64 (inactive) in test [12]. Moreover, the z-score in test [14] is -0.411 (inactive); in [15] it was -0.071 (inactive); in [16], 0.773 (inactive); in test [17], -3.89. In addition, the composite z-score in [13] is -1.35 (inactive); in test [18] it was -0.0932; in test [19], 0.507 (inactive); in the test with XIP peptide (Xip251-270), 0.543.

`COCCCNC(=O)[C@@]1(C)c2ccccc2C(=O)N(Cc2cc(F)cc(C(F)(F)F)c2)[C@H]1c1ccc(CO)cc1`: the z-score in [1] is 0.604; in test [2], -0.176; in test [3], 0.534; in test [4], -0.0765; in [5], 1.32; in test [6], 0.0832 (inactive). Moreover, the z-score is -0.69 in test [7]; 0.659 in test [8]; 0.914 (inactive) in test [9]; -0.0724 in [10]; 0.416 (inactive) in test [11]; 1.09 (inactive) in test [12]. The z-score in test [14] is 1.35 (inactive); in test [15], 1.04 (inactive); in test [16], 0.359 (inactive); in test [17] it was 1.31. In addition, the composite z-score in test [13] was 0.408 (inactive); in test [18] it was 2.62; in test [19], -0.268 (inactive); with XIP peptide (Xip251-270) it was -1.16.

The values are drawn from PubChem BioAssay.
